Results from PubChem BioAssay (NCATS).
Results filed as inconclusive are left out. Unmarked numbers belong to inactive results. Activity calls are given as the source filed them. Calls follow the shape of the full dose curve.

Assay: Primary qHTS for Huh7 cytotoxicity: counterscreen for inhibitors of MERS-S pseudotyped particle cell entry (AID 1479147)
Conditions: cell viability read-out; series mostly up to 57.1 µM; activity change, negative = cytotoxicity: at the top concentration
% is scaled to controls: 0 for no effect and ±100 for the full control effect.

| Structure (SMILES) | activity change, negative = cytotoxicity | outcome |
| --- | --- | --- |
| CNC1(C)C2CCC(C2)C1(C)C (stereo not given) | -2.47% |  |
| O=C(O)P(=O)(O)O |  | inactive |
| CC[C@@]1(c2ccccc2)NC(=O)N(C)C1=O |  | inactive |
| CC[C@@H]([C@H](C)O)n1ncn(-c2ccc(N3CCN(c4ccc(OC[C@@H]5CO[C@@](Cn6cncn6)(c6ccc(F)cc6F)C5)cc4)CC3)cc2)c1=O | -20.3% |  |
| Nc1[nH]c(=O)ncc1F |  | inactive |
